Compounds with a hit are over-represented: about 2.7% of the library has one in this group of screens.
ATXN2 expr inh: reduces ATXN2 reporter expression in HEK-293 cells; HEK-293 ATXN2-luciferase reporter, luminescence, 24 h; AID 1745845; 0.72% of 360,000 active; Potency, µM (top dose mostly 57 µM), without a hit: top-dose activity change, negative = inhibition, usual class: inhibitors; note: % is set by controls: 0 for no effect and ±100 for the full control effect; nearly all actives have a fitted effect of over 55% in size
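qHTS (up to 57 uM final) was run with 24 h compound exposure of reporter cells at 37 °C. Each well was multiplexed: SteadyGlo luminescence measured ATXN2-luciferase expression after a fluorogenic Gly-Phe-AFC viability readout (25 uM final).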
HepG2 viability: kills HepG2 cells in TGF-b inhibitor counter-screen. Potency, µM (series often up to 46.1 µM), inactives show at the top dose activity change, negative = cytotoxicity, most hits filed as cytotoxic. 0.76% of 410,000 active. AID 588856. HepG2 CAGA-GFP viability, ATP luminescence, 18 h
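HepG2 CAGA-GFP cells (1000/well, DMEM with 1% FBS) received compound, then TGF-beta at 500 pg/mL final, and were incubated 18 hours at 37 degrees C. Viability was read by CellTiter-Glo luminescence. Media-only wells were set as complete cell-killing and DMSO as no toxicity.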
ALOX12 inh: blocks human arachidonate 12S-lipoxygenase; Potency, µM (series often up to 108 µM), for the others: top-dose activity change, negative = inhibition, actives largely listed as inhibitors; AID 1671190; 1.1% of 580,000 active; purified 12hLO, xylenol orange hydroperoxide absorbance; P18054; note: % is set by controls: 0 for no effect and ±100 for the full control effect
Target sequence (P18054 whole entry, looked up): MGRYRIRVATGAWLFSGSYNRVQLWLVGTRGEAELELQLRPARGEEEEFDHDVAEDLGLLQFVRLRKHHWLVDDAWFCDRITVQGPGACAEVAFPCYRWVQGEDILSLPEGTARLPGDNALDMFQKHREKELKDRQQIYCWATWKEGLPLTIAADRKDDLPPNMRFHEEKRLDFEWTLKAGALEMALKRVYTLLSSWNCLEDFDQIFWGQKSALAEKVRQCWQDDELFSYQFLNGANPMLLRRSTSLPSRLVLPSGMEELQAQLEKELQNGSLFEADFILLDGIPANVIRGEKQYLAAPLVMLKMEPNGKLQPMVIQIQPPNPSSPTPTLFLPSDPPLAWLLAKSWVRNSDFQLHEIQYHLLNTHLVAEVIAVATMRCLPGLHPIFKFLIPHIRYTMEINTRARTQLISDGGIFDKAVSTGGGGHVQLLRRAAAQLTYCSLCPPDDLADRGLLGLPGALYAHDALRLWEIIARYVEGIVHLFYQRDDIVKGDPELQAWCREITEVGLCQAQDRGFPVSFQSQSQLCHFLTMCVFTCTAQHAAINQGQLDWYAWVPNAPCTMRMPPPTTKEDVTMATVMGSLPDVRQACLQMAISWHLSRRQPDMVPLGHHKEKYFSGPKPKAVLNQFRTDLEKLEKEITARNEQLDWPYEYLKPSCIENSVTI
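Hydroperoxide product was detected by ferrous iron/xylenol orange as the 573 to 405 nm absorbance ratio. Arachidonic acid at 40 uM (final) was turned over for 30 min at room temperature by 150 nM human 12hLO, pH 7.0 Hepes buffer, after 15 min compound preincubation.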
ATXN viability: viability counter-screen for ATXN expression inhibitors. S2 cells (HEK-293 line with an ATXN2-luciferase reporter) viability, CellTiter-Fluor protease fluorescence, 24 h. Potency, µM (highest dose often 56.7 µM), usual class: cytotoxic. 0.49% of 400,000 active; note: nearly all actives have a fitted effect of over 40% in size
TGFb SMAD3 inh: inhibitors of TGF-b signaling; HepG2 CAGA-GFP TGF-b/SMAD3 reporter, GFP fluorescence, 18 h; TGF-beta stimulated, 500 pg/mL final; 1.2% of 410,000 active; Potency, µM (top dose mostly 46.1 µM), for the others: top-dose activity, negative = inhibition, hits mostly inhibitors; note: % is set by controls: 0 for no effect and ±100 for the full control effect; nearly all actives have a fitted effect of over 65% in size
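Read-out: total well GFP (ex488/em500-530) summed from mean per-cell fluorescence. Cells: HEPG2 CAGA-GFP, 1% FBS DMEM, 18 h at 37 degrees C with 500 pg/mL final TGF-beta. Unstimulated wells served as the full-inhibition control; stimulated DMSO wells = 0%.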
An asterisk follows results filed as active; i = inactive; ? = inconclusive; nt = no result shown; ! = repeats disagree; [ ] = dose if it differs, or a comment. Calls come from the whole dose curve; as a rule, active = well fitted curve in the direction sought with a large enough effect; inconclusive = small, poorly fitted or top-dose-only effect, or another doubt; inactive = no such curve, though single readings can be large; an effect the other way counts as inactive or inconclusive. Potency is the fitted concentration of half-maximal effect.

SMILES	ATXN2 expr inh	HepG2 viability	ALOX12 inh	ATXN viability	TGFb SMAD3 inh
COc1ccc2c(CNCCc3cccs3)c(C(=O)O)n(Cc3ccc(F)cc3Cl)c2c1	nt	17.8µM*	-20.6%	nt	?
COC(=O)c1ccc(NC(=O)CCc2c(C)nc3c(c(C)nn3C(C)(C)C)c2C)cc1	12.9%	-47.1%	?	i	15.8µM*
NC(=O)CN1C(=O)/C(=c2\sc3nc(=O)c(Cc4ccccc4)nn3c2=O)c2ccccc21	0.5%	13.1%	0.0%	i	7.5%
Cc1ccc(SCCNC(=S)Nc2cccc(Cl)c2C)cc1	nt	nt	31.6µM*	nt	nt
Cc1ccc(C(=O)CSc2nnnn2C(C)C)c(C)c1	7.94µM*	-5.4%	-7.5%	i	-2.5%
CCS(=O)(=O)c1ncc(Cl)c(C(=O)NCc2ccccc2)n1	nt	-108.0%	-14.3%	nt	nt
CC(C)C[C@H]1CN([C@@H](CC(C)C)CN2CCCC2CN2C(=S)NC[C@@H]2Cc2ccc(O)cc2)C(=S)N1CCc1ccccc1 (some centres not stated)	-24.0%	-1.5%	?	?	?
COc1ccc(NS(=O)(=O)c2ccc(N3CCCC3)c(NC(=S)Nc3cccc(C)c3C)c2)cc1	-1.0%	-2.0%	15.8µM*	i	?
CN1CCN(C(=O)c2cc3c(c(-c4cccc(Br)c4)n2)[C@H](CCO)N(S(=O)C(C)(C)C)C3)CC1 (some centres not stated)	3.4%	2.4%	1.8%	i	2.5%
COc1ccc(OC)c(CNC(=O)C2CCCCN2S(=O)(=O)c2ccc(F)cc2)c1 (configuration not stated)	-0.9%	-15.8%	-14.3%	i	7.94µM*
Cc1cc(NC(=O)c2ccccc2)sc1C	101.3%	8.91µM*	0.0%	i	0.6%
COC(=O)c1cccc(OC(=O)c2ccccc2Cl)c1	nt	nt	2.3%	nt	nt
COc1ccc(Cl)cc1C(=O)N1CCC2(CC1)NC(=O)N(c1ccccc1Cl)N2	nt	nt	1.78µM*	nt	nt
COc1cc(/C=C2\SC(=S)N(Nc3ccccc3)C2=O)ccc1O	115.3%	-21.3%	?	?	0.0%
CC1C[N+](=C2C=C(N3CCOCC3)CC(C)(C)C2)CC(C)O1 (configuration not stated)	5.0%	-14.0%	28.2µM*	i	3.7%
CCCN(CC(=O)Nc1ccccc1C)C(=O)c1cc2ccccc2oc1=O	nt	4.6%	12.6µM*!	i	11.2%
Cc1ccc(C(C[N+](=O)[O-])n2nc(C)cc2C)cc1 (configuration not stated)	-6.7%	7.1%	0.0%	i	8.7%
Cc1ccccc1CCNC(=O)Cn1cc(C(N)=O)c2ccccc21	nt	nt	21.3%	nt	nt
CCOc1cc(NC(=S)NCC2CCCO2)c(OCC)cc1NC(=O)c1ccccc1F (configuration not stated)	-22.3%	1.1%	39.8µM*	i	14.9%
CSc1nc(C)c(CCC(=O)NC(C)c2ccc(F)cc2F)c(C)n1 (configuration not stated)	nt	nt	-47.3%	nt	nt
CCOc1ccc(CCNC(=O)c2cccn2-c2nnc(N3CCCC3)s2)cc1OCC	nt	nt	1.1%	nt	nt
O=C1NC(=S)SC1=Cc1cc(Br)ccc1O	-12.3%	0.4%	25.1µM*	?	23.2%
CCN(CC)S(=O)(=O)c1ccc2c(c1)N(CC(=O)NCCCN1CCN(c3cc(Cl)ccc3C)CC1)C(=O)CO2	?	12.6µM*	?	nt	?
Cc1cc(C2=NNC(=Nc3ccccc3)SC2)c(C)n1C	26.7%	21.3%	14.1µM*	?	10.6%
CCCN1CCN(CCCNC(=O)c2ccc3c(c2)sc2nc(-c4ccc(OCC)cc4)cn23)CC1	nt	-27.4%	0.6%	nt	28.2%
SMILES	ATXN2 expr inh	HepG2 viability	ALOX12 inh	ATXN viability	TGFb SMAD3 inh
COc1ccc(C2=Nc3ccccc3OC2)cc1	40.8%	-30.0%	44.7µM*	?	?
CCOC(=O)Cc1csc(NC(=O)NC2(C(F)(F)F)Oc3cc(Cl)c(Cl)cc3O2)n1	-26.4%	-77.9%	0.631µM*	?	?
CCOC(=O)c1c(C)[nH]c(C(=O)CN(C)Cc2cccc(F)c2)c1C	nt	nt	-29.3%	nt	nt
COc1ccc(SCC(=O)c2ccc(O)cc2O)cc1	nt	nt	39.8µM*	nt	nt
O=C(COC(=O)Cc1ccccc1F)Nc1cc(S(=O)(=O)N2CCOCC2)ccc1N1CCCC1	3.3%	-34.7%	-14.1%	1µM*	-13.8%
C#CCN(C[C@@H]1[C@@H](OC(=O)NCc2ccco2)[C@@H](OC(=O)NCc2ccco2)Cn2c(=O)ccc(=O)n21)S(=O)(=O)c1ccc(C)cc1	14.1µM*	-34.1%	-18.4%	25.1µM*	?
CC1CCCC(NC(=S)NC(=O)c2ccco2)C1C (configuration not stated)	-16.3%	-28.0%	31.6µM*	i	-17.6%
N#Cc1cc(Oc2cccc3cccnc23)c(-n2nnc3ccccc32)cc1C#N	?	-93.6%	?	i	6.31µM*
CC(=O)NC1(C)CCCN(Cc2cccc(-c3cccc(F)c3)c2)C1 (configuration not stated)	nt	nt	-0.5%[176 µM]	nt	nt
COc1cc(NC(=O)Nc2nc(C(N)C(C)C)cs2)cc(OC)c1OC (configuration not stated)	-17.3%	-10.6%	-1.9%	?	-9.2%
O=C(O)/C(=C\c1ccc(Br)cc1)Sc1nc2ccccc2s1	nt	nt	8.91µM*	nt	nt
CN(C)CC(CCC(CN(C)C)C(=O)c1ccccc1)C(=O)c1ccccc1 (configuration not stated)	7.52µM*	-102.6%	nt	7.52µM*	6.31µM*
CCCCCCSc1nc2c(c(=O)[nH]c(=O)n2C)n1CC(O)COc1ccc(Cl)cc1 (configuration not stated)	nt	nt	-29.1%	nt	nt
CC(C)(CNC(=O)C1CCN(c2nc3ccccc3o2)CC1)N1CCCCC1	nt	nt	16.3%	nt	nt
C[C@@H]1CN([C@@H](C)CO)C(=O)Cc2cc(NC(=O)Nc3ccc(F)cc3)ccc2O[C@@H]1CN(C)Cc1ccc(Cl)c(Cl)c1	?	15.8µM*	?	?	?
CCC(NC(=O)C1CCCO1)c1ccc(C)cc1 (configuration not stated)	nt	nt	10.1%	nt	nt
COc1ccc(C(C)=O)c(OS(=O)(=O)c2ccc3c(c2)CCC3)c1	nt	nt	-18.6%	nt	nt
COc1ccc(Cl)cc1NC(=O)Nc1cccc([N+](=O)[O-])c1C	20µM*	-2.5%	?	?	?
CCc1ccccc1NC(=S)NCCSc1ccc(Cl)cc1	-17.8%	4.2%	50.1µM*	i	?
C=CCNC(=O)C1CC1(c1cccc(C)c1)c1cccc(C)c1 (configuration not stated)	-16.1%	7.7%	112.9%	i	-0.2%
COc1ccc(Cc2c(-c3ccc(Cl)cc3)nc3c(C)cc(Br)cn23)c(C)c1	10.6%	-20.1%	?	?	-18.9%
Cc1cc(C)nc(NC(N)=NCc2cccnc2)n1	nt	nt	3.4%	nt	nt

Screening results deposited in PubChem by National Center for Advancing Translational Sciences (NCATS).
